Most compounds without a hit are left out; they make up all but 3.6% or so of the library.
Pf apPOL inh = Pf-apPOL inhibitors, biochemical, fluorescence; Plasmodium falciparum apicoplast DNA polymerase (apPOL); Recombinant Pf-apPOL, molecular beacon fluorescence, 1.5 h; inhibition, % at 10 µM; 210,000 tested, 0.25% active
mHTT-CaM PPI inh = mutant huntingtin-calmodulin interaction inhibitors – biochemical, AlphaScreen, primary screen; AlphaScreen His-mHTT/GST-CaM binding, luminescence; inhibition, % at 15 µM; 190,000 tested, 3.6% active;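 note: 0% = both proteins with DMSO and 100% = one protein alone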
Target sequence (P42858 whole entry, looked up, stated change not applied): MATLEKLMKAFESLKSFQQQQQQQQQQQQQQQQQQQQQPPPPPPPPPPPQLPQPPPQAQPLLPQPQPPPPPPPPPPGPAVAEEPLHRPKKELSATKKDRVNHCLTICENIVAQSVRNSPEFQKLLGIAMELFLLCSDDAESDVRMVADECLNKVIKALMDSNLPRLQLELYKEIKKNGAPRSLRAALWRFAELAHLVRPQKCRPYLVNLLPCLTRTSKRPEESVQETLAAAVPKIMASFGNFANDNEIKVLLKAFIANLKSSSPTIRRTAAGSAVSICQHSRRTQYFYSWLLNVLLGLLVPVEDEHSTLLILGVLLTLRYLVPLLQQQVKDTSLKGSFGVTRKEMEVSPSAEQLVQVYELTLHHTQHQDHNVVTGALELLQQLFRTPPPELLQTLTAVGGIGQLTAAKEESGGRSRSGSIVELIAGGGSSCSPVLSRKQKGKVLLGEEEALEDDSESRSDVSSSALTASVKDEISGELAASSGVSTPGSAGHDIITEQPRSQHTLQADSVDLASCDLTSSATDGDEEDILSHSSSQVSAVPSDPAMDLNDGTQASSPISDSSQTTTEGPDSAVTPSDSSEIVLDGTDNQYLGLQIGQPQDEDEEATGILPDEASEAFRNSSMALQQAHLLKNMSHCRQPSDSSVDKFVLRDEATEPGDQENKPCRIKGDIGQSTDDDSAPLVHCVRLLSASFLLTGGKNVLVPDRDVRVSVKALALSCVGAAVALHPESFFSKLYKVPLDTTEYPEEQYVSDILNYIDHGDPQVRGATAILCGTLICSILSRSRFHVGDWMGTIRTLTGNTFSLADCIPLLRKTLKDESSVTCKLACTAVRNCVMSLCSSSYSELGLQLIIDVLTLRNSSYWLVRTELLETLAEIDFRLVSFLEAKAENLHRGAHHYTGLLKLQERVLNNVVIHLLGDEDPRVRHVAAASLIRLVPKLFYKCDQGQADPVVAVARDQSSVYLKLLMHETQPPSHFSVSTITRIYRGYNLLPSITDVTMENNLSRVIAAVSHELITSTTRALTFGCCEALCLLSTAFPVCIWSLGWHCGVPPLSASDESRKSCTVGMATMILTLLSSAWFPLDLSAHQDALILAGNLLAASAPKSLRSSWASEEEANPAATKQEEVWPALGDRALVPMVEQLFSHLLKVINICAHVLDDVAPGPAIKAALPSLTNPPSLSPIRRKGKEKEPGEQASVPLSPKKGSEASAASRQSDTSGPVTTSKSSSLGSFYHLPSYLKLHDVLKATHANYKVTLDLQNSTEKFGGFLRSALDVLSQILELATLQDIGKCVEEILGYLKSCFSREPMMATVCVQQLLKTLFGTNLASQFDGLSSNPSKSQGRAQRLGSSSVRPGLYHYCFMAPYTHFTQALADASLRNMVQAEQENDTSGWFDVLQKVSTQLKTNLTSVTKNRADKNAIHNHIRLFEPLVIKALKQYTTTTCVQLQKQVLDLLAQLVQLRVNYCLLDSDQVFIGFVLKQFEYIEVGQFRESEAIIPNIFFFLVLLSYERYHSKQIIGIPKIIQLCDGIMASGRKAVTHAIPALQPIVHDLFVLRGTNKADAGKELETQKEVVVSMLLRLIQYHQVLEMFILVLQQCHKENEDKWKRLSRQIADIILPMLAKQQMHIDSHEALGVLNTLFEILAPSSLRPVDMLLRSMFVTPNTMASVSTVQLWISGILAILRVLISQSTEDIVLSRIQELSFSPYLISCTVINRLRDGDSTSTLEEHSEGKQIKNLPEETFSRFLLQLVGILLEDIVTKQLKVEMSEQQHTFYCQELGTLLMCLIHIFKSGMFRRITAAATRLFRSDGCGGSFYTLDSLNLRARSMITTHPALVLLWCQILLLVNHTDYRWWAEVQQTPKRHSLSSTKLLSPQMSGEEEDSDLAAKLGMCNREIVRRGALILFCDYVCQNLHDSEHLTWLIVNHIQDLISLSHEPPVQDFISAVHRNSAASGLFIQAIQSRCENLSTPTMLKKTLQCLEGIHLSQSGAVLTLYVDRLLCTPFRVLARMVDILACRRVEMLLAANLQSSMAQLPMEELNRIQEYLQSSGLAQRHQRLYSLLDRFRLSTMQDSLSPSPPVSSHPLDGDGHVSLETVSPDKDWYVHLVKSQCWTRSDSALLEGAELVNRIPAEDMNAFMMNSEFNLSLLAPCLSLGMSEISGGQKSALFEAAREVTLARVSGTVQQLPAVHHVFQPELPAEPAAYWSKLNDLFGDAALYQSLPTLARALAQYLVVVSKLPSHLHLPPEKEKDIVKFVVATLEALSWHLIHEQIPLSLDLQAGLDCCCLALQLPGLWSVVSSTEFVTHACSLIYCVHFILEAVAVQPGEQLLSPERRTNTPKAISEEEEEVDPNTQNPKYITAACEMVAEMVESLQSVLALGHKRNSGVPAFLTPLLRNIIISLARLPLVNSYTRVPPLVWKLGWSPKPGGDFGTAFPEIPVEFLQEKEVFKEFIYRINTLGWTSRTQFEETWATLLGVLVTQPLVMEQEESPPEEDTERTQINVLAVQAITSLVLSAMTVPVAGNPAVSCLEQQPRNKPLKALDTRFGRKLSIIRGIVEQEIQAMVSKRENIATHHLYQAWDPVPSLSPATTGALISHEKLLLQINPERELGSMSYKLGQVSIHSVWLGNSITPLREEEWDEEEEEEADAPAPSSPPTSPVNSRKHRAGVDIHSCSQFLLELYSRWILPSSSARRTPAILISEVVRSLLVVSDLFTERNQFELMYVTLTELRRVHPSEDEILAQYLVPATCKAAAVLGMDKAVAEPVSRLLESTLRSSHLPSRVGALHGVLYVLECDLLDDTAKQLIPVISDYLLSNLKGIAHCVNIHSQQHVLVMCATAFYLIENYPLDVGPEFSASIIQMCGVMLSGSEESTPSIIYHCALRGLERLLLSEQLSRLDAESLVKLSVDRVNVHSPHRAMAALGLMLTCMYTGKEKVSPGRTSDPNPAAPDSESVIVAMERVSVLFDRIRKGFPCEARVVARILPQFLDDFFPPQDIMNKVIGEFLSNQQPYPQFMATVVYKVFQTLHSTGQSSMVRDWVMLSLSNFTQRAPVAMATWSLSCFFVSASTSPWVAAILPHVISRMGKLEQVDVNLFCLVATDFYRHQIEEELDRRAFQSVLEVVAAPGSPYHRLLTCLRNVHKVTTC
* = called active by the depositor; / = not tested or not shown; ! = not confirmed by another sample. Cut-off read from the data, not from the text of the source: active = inhibition above about 50%; inactive = the rest.

SMILES	Pf apPOL inh	mHTT-CaM PPI inh
CCn1nccc1C(=O)Nc1ccc2sc(C)nc2c1	-13	-12
O=C1Nc2ccc(Br)cc2/C1=C/c1cccs1	1	58*
FC(F)(F)c1cc(C#CCN2CCCCC2)cc(C(F)(F)F)c1	6	/
O=C1C=CC(=NOC2=C(ON=C3C=CC(=O)C=C3)C(=O)c3ccccc3C2=O)C=C1	-14	34
CCCc1[nH]n(-c2ccc(F)cc2)c(=O)c1C=Nc1ccc(Cl)cc1C	-3	3
Cc1cc(NC(=O)CSc2nnc(Cc3c(C)[nH]c(=O)[nH]c3=O)o2)no1	-2	-20
CC(=O)C1=C(C)NC(SCc2cccc([N+](=O)[O-])c2)=C(C#N)C1c1sccc1C (centres undefined)	-8	12
CCc1ccc(S(=O)(=O)N2CCC(c3noc(-c4ccccc4)n3)CC2)cc1	-2	2
COc1cccc(CN2CCc3c(cc(C(=O)NCCN4CCC(C)CC4)n3C)C2)c1	-4	22
CN1CCN(CC(=O)N2CC3CCCc4c3n(c3ccc(C5CCCCC5)cc43)C2)CC1 (centres undefined)	-4	44
Cc1cc(Cl)ccc1NC(=O)N1CCC(c2nc3ccncc3n2C(C)C)C1 (centres undefined)	-4	6
COc1ccc(-c2cc(-c3cc(OC)ccc3O)[nH]n2)cc1	-3	72*
COc1ccc(NC(=O)c2ccc(OC)c([N+](=O)[O-])c2)cc1OC	0	7
CCOc1ccc(-c2[nH]nc3c2C(c2cn[nH]c2-c2ccc(F)cc2)C(C#N)=C(N)O3)cc1 (centres undefined)	-6	41
CCOc1cc(/C=C2\C(=O)ON=C2C)cc(Br)c1OCc1ccc(C)cc1	-5	89*
O=C(c1cc2ccccc2[nH]1)N1CCC2(CC1)NC(=O)N(Cc1ccc(Cl)cc1)C2=O	-2	99*
Cc1cccn2c(=O)c3cc(C(=O)NCc4ccccc4)c(=N)n(Cc4ccco4)c3nc12	12	38
Cc1cc(C)c(CNC(=O)c2cn3c(n2)CN(CC(C)C)CC3)c(C)c1	0	71*
Cc1ccc(S(=O)(=O)Nc2cc(S(=O)(=O)O)c(N)c3c2C(=O)c2ccccc2C3=O)cc1	3	79*
COCCN=C1Nc2ccccc2NC12CCCN(C(=O)c1ccccc1Cl)C2 (centres undefined)	-1	13
COc1cc([N+](=O)[O-])ccc1N=Cc1c(C)[nH]n(-c2ccccc2)c1=O	1	15
Cc1nc2c(C(=O)NCCN(C)C)c[nH]n2c(=O)c1Cc1ccccc1F	3	18
CCN(CC)c1ccc(/C=C2/C(=O)N(c3ccccc3)N=C2C)cc1	-4	65*
COCCN=C1Nc2ccccc2NC12CCCN(C(=O)Cc1c(F)cccc1Cl)C2 (centres undefined)	0	46
Cc1ccccc1CC(=O)Nc1cc(-c2ccccn2)no1	9	2
SMILES	Pf apPOL inh	mHTT-CaM PPI inh
O=C(NCc1ccccn1)c1cn2ccnc(-c3ccc(F)cc3)c2n1	-7	3
OCCCn1c(-c2ccccc2)csc1=Nc1ccccc1	-1	51*
CCCS(=O)(=O)NCC1(c2ccccc2)CCOCC1	-6	-9
COc1ccc(Cn2cnc3c2c(=O)n(C)c(=O)n3C)cc1	-13	/
Cc1cccc(NS(=O)(=O)c2ccc(CN3C(=O)CCC3=O)cc2)c1	-7	-14
COc1cccc(-c2nc(C3CCN(C(=O)c4ccoc4)CC3)no2)c1	-1	17
O=C(/C=C/c1ccccc1)Nc1c2c(nn1-c1cccc(Cl)c1)CSC2	-3	53*
CC(C)C(=O)NC(c1ccco1)c1cc(Cl)c2cccnc2c1O (centres undefined)	-7	28
Cc1cccc(-n2nc3c(c2NC(=O)/C=C/c2ccccc2)CSC3)c1C	4	94*
O=c1c2ccccc2nc(/C=C/c2cc(Br)ccc2O)n1CCCO	16	76*
O=C1NC(=O)N(c2ccccc2F)C(=O)/C1=C/c1cn(CC(=O)N2CCCC2)c2ccccc12	-1	75*
COc1cccc(N2CCN(C(=O)c3csc(-c4cccnc4)n3)CC2)c1	-2	19
CCN(C)c1nc(-c2ccccc2Cl)c2c(N)n(-c3ccccc3)nc2n1	0	20
COc1ccc(/C=C/C2=NC(=C\c3cccc(F)c3)/C(=O)O2)cc1	-5	10
COc1ccc(/C=C2\SC(=N)N(c3nonc3N)C2=O)cc1	-6	-1
O=C(c1c(F)cccc1Cl)N1CCN(c2ccc([N+](=O)[O-])cc2)CC1	2	-4
Cc1cc(SCC(=O)Nc2cccc(F)c2)ncn1	-6	-16
CCOc1cc(/C=C2\C(=O)Nc3ccc(Br)cc32)c(Br)cc1OC	4	40
O=[N+]([O-])c1cc(Br)c2nsnc2c1N1CCOCC1	-2	67*!
O=C1CCC(=O)N1CNc1cc(Cl)ccc1Cl	-9	/
COc1ccc(C(=O)N2CC(=O)Nc3ccc(C)cc3C2c2ccc(F)cc2)cc1OC (centres undefined)	-7	25
CCCCOc1ccc(CN2CCN(CCOCCO)CC2)cc1	-1	-6
COc1ccc(C(N)=O)cc1OC1CCCC1	-8	/
Cc1ccc(C(=O)N2CCC(CCNS(=O)(=O)c3ccc(C)cc3)CC2)cc1	-4	37
O=C(Nc1ccccc1)O[C@H]1CCC12CCCCC2	-6	-85
SMILES	Pf apPOL inh	mHTT-CaM PPI inh
Fc1ccc(-c2noc(-c3ncn4c3COC(c3ccccc3Cl)C4)n2)cc1 (centres undefined)	-4	19
Cn1c(N2CCCC(C(=O)N3CCN(c4ncccn4)CC3)C2)cc(=O)n(C)c1=O (centres undefined)	0	9
Cc1ccnc(NC(c2ccc(F)cc2)c2ccc3cccnc3c2O)c1 (centres undefined)	2	98*
Cn1ccc(-c2ccnc(NN)n2)n1	/	99*
CC1(C)C2CCC1(C)C(OCC(O)CN1CCN(Cc3ccc(Cl)cc3)CC1)C2 (centres undefined)	-4	100*
Cc1nc2nc(SCC(=O)NCc3cccs3)nn2c(C)c1Cc1c(F)cccc1Cl	0	10
CCOC(=O)C(CC)Sc1nc2c(cnn2CCO)c(=O)[nH]1 (centres undefined)	-5	-5
Oc1ccccc1C1Oc2ccccc2C2CC(c3cccs3)=NN21 (centres undefined)	0	51*
Cc1ccc(S(=O)(=O)N=Cc2ccc(Br)cc2)cc1	-2	0
O=C1NC(=Nc2ccccc2Cl)S/C1=C/c1ccc([N+](=O)[O-])o1	10	60*
Nc1ncnc(NCCCO)c1[N+](=O)[O-]	2	-3
O=C(Nc1ccc2nc(-c3ccco3)c(-c3ccco3)nc2c1)N1CCSCC1	2	84*
O=C(c1ccc(OCC2CCCN2C(=O)c2ccccc2)cc1)N1CCCC1 (centres undefined)	-4	3
COc1ccccc1CNc1ccc2c(c1)ncn2-c1ccccc1	8	69*
CC(C)(C)c1cc(C2=NNC(O)(C(F)(F)F)C2)c2c(c1)C(C)(C)CC2 (centres undefined)	-3	/
COc1ccc(OC)c(Nc2nc(CC(=O)NCc3ccc4c(c3)OCO4)cs2)c1	-4	15
Brc1ccc(-c2nn3c(-c4ccccn4)nnc3s2)o1	/	85*
CC(C)Cc1nc(SCC(=O)Nc2ccc(S(N)(=O)=O)cc2)n[nH]1	62*	-5
CC12CC(NC(=O)N1CCc1ccccc1)c1ccccc1O2 (centres undefined)	2	-2
CCCc1nc(C)c2c(=O)n(CC#N)ccn12	-2	10
COc1ccc(OC)c(-c2nc3cc(C)cc(C)c3o2)c1	-4	28

Bioassay records from PubChem BioAssay.
